This note sets out measurements from PubChem BioAssay (EPA / NIEHS).

Read-out in test [1]: Intercellular Adhesion Molecule 1 (ICAM1), ICAM1 (gene 3383)
The experiment in a line: BSK_3C_ICAM1: BioMAP Diversity Plus: 3C Assay for Intercellular Adhesion Molecule 1 (ICAM1) Biomarker Activity (AID 2283003). The note with it: primary human endothelial cells (HUVEC); actives raise or lower the signal. In outline:
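Primary human umbilical vein endothelial cells in the BioMAP 3C system were exposed to chemicals for 24 h, then ICAM-1 was quantified by ELISA. Activity was fitted bidirectionally against the DMSO negative control baseline.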

Test [2] deals with human Retinoic Acid Receptor beta (RARb), RARB (gene 5915) (UniProt P10826). The experiment in a line: ATG_RARb_TRANS: Attagene TRANS-FACTORIAL HepG2 Assay for human Retinoic Acid Receptor beta (AID 2283004; active = hit-call score of the fitted dose curve at least 0.9, where 1 is the maximum). An outline of the steps: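 Induction of reporter mRNA from a chimeric RARb-Gal4 construct was measured by RT-PCR, FAM labelling, HpaI digestion and capillary electrophoresis. Measurements followed 24 h compound treatment of transiently transfected human HepG2 liver cells, with DMSO as baseline.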
Chain of human Retinoic Acid Receptor beta (RARb), RARB (gene 5915) (P10826 whole entry, looked up, the tested form may be a part): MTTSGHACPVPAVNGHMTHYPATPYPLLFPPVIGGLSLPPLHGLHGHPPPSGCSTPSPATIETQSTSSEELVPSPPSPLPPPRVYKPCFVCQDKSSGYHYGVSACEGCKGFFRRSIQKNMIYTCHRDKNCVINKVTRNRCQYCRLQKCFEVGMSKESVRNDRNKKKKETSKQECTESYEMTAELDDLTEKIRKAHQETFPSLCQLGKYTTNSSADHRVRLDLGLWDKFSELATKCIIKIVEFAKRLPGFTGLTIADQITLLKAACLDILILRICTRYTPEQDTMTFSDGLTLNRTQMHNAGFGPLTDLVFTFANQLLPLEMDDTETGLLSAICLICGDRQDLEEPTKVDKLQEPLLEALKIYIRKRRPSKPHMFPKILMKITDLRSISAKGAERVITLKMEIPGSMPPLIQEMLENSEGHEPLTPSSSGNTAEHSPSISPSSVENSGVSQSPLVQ

Test [3] deals with Retinoic acid receptor alpha (Homo sapiens) (UniProt P10276). The test is described as follows: ATG_RARa_TRANS: Attagene TRANS-FACTORIAL HepG2 Assay for human Retinoic Acid Receptor alpha (RARa) (AID 2283005; active = hit-call score of the fitted dose curve at least 0.9, where 1 is the maximum). In outline:
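HepG2 transiently transfected with multiplex GAL4-UAS reporter units including a human RARa–GAL4 chimera; 24 h compound exposure. Reporter mRNA quantified by RT-PCR, 6-FAM labeling and capillary electrophoresis; gain of signal versus DMSO.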

The nature of test [4]: BSK_3C_Proliferation: Cell Proliferation Assessment in the BioMAP Diversity Plus: 3C Assay (AID 2283006).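 As to AC50: potency may reflect either rise or fall in cell number versus DMSO.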 The note with it: primary human endothelial cells (HUVEC). An outline of the steps: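 Human umbilical vein endothelial cells were grown sub-confluent and exposed to chemical for 48 h, then fixed with 10% TCA and stained with 0.1% sulforhodamine B; absorbance at 560 nm gave relative cell number, fitted bidirectionally against DMSO baseline.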

Test [5] addresses Peroxisome proliferator-activated receptor gamma (Homo sapiens) (UniProt P37231). The test is described as follows: ATG_PPARg_TRANS: Attagene TRANS-FACTORIAL HepG2 Assay for human Peroxisome Proliferator-activated Receptor-gamma (PPARg) (AID 2283007; active = hit-call score of the fitted dose curve at least 0.9, where 1 is the maximum). In outline: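 Read-out: reporter mRNA induction, detected by fluorescence after RT-PCR and capillary electrophoresis. Transiently transfected human HepG2 liver cells carrying a chimeric NR-Gal4 construct were dosed for 24 h; activity was fitted upward relative to DMSO.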

Test [6] addresses Nuclear receptor subfamily 1 group I member 2 (Homo sapiens) (UniProt O75469). The test is described as follows: ATG_PXR_TRANS: Attagene TRANS-FACTORIAL HepG2 Assay for human Pregnane X Receptor (PXR) (AID 2283008; active = hit-call score of the fitted dose curve at least 0.9, where 1 is the maximum). In outline:
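HepG2 cells transiently transfected with GAL4-UAS reporter units and PXR-Gal4 chimera, exposed 24 h. Reporter mRNA quantified by RT-PCR, fluorescent labelling, HpaI digestion and capillary electrophoresis; gain of signal vs DMSO.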

Test [7] concerns the target human Retinoic Acid Receptor gamma (RARg), RARG (gene 5916) (UniProt P13631). The experiment in a line: ATG_RARg_TRANS: Attagene TRANS-FACTORIAL HepG2 Assay for human Retinoic Acid Receptor gamma (RARg) (AID 2283009; active = hit-call score of the fitted dose curve at least 0.9, where 1 is the maximum). An outline of the steps: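 HepG2 cells transiently transfected with multiplexed reporter units expressing chimeric RARg-GAL4 and GAL4-UAS-driven reporters; 24 h compound exposure. Reporter mRNA quantified by RT-PCR with fluorescent labelling and capillary electrophoresis; gain-of-signal fitted relative to DMSO baseline.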

Test [8] addresses human RAR-related Orphan Receptor beta (RORb), RORB (gene 6096) (UniProt Q92753). The experiment in a line: ATG_RORb_TRANS: Attagene TRANS-FACTORIAL HepG2 Assay for human RAR-related Orphan Receptor beta (RORb) (AID 2283010; active = hit-call score of the fitted dose curve at least 0.9, where 1 is the maximum). In outline:
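HepG2 cells were transiently transfected with multiplexed GAL4-UAS reporter units expressing chimeric nuclear receptor–GAL4 proteins, then dosed for 24 h. Reporter mRNA was quantified by RT-PCR with fluorescent labelling and capillary electrophoresis; gain of signal was fitted relative to DMSO.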

Test [9] deals with human RAR-related Orphan Receptor gamma (RORg), RORC (gene 6097) (UniProt P51449). The experiment in a line: ATG_RORg_TRANS: Attagene TRANS-FACTORIAL HepG2 Assay for human RAR-related Orphan Receptor gamma (RORg) (AID 2283011; active = hit-call score of the fitted dose curve at least 0.9, where 1 is the maximum). In outline:
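Reporter transcripts from a transfected RORg-GAL4 chimera in HepG2 cells were quantified 24 h after dosing by RT-PCR, 6-FAM labelling, HpaI digestion and capillary electrophoresis; increases over DMSO baseline were fitted.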

Test [10] addresses Retinoic acid receptor RXR-alpha (Homo sapiens) (UniProt P19793). The test is described as follows: ATG_RXRa_TRANS: Attagene TRANS-FACTORIAL HepG2 Assay for human Retinoid X Receptor alpha (RXRa) (AID 2283012; active = hit-call score of the fitted dose curve at least 0.9, where 1 is the maximum). An outline of the steps: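 HepG2 cells transiently transfected with multiplexed GAL4-UAS reporter units and chimeric NR-GAL4 fusions, dosed 24 h. Reporter mRNA measured by RT-PCR, FAM labelling, HpaI digestion and capillary electrophoresis; gain-of-signal fitted relative to DMSO baseline.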

For test [11], the target named is human Retinoid X Receptor beta (RXRb), RXRB (gene 6257) (UniProt P28702). The test is described as follows: ATG_RXRb_TRANS: Attagene TRANS-FACTORIAL HepG2 Assay for human Retinoid X Receptor beta (RXRb) (AID 2283013; active = hit-call score of the fitted dose curve at least 0.9, where 1 is the maximum). In outline:
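HepG2 cells transiently transfected with multiplexed reporter units driven by GAL4-UAS and exogenous chimeric NR-Gal4 proteins; treated 24 h. Reporter mRNA measured by RT-PCR, 6-FAM labelling and capillary electrophoresis; gain-of-signal fitted versus DMSO baseline.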

Test [12] has as its target human Thyroid Receptor alpha (THRa1), THRA (gene 7067) (UniProt P10827). The experiment in a line: ATG_THRa1_TRANS: Attagene TRANS-FACTORIAL HepG2 Assay for human Thyroid Receptor alpha (THRa1) (AID 2283014; active = hit-call score of the fitted dose curve at least 0.9, where 1 is the maximum). In outline:
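Transcripts from GAL4-UAS-driven reporters, measured after 24 h compound exposure by RT-PCR plus capillary electrophoresis of 6-FAM-labeled fragments, were fitted for gain of signal relative to DMSO. Cells: transiently transfected HepG2 expressing NR-Gal4 chimeras.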

Read-out in test [13]: E-selectin (Homo sapiens) (UniProt P16581)
The experiment in a line: BSK_3C_Eselectin: BioMAP Diversity Plus: 3C Assay for Eselectin Biomarker Activity (AID 2283015).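 As to outcome: cell surface E-selectin protein quantified by ELISA 24 h after dosing.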 Conditions: primary human endothelial cells (HUVEC); actives raise or lower the signal. An outline of the steps:
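E-selectin ELISA readout, fitted bidirectionally relative to DMSO, taken 24 h post-dosing in HUVEC cultures of the 3C system. Overt cytotoxicity tracked with sulforhodamine B staining of parallel wells.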

Read-out in test [14]: Interleukin-1 alpha (IL1a), IL1A (gene 3552)
The test is described as follows: BSK_BE3C_IL1a: BioMAP Diversity Plus: BE3C Assay for Interleukin-1 alpha (IL1a) Biomarker Activity (AID 2283016). The note with it: primary human bronchial epithelial cells; actives raise or lower the signal. In outline: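 Human primary bronchial epithelial cells (BE3C system) were dosed with compound and IL-1a measured by ELISA 24 h later. Activity was fitted bidirectionally against DMSO baseline; cytotoxicity was tracked in parallel cultures by SRB total-protein staining.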

Read-out in test [15]: Monocyte Chemoattractant Protein-1 (MCP1), CCL2 (gene 6347)
The experiment in a line: BSK_4H_MCP1: BioMAP Diversity Plus: 4H Assay for Monocyte Chemoattractant Protein-1 (MCP1) Biomarker Activity (AID 2283018). The note with it: primary human endothelial cells (HUVEC); actives raise or lower the signal. An outline of the steps: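 Human umbilical vein endothelial cells (4H system) dosed with chemical; MCP-1 measured by ELISA 24 h after dosing. Bidirectional curve fitting against DMSO negative control as baseline; parallel SRB total-protein staining tracks overt cytotoxicity.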

Read-out in test [16]: Human Leukocyte Antigen - DR isotype (HLADR), HLA-DRA (gene 3122)
The test is described as follows: BSK_3C_HLADR: BioMAP Diversity Plus: 3C Assay for Human Leukocyte Antigen - DR isotype (HLADR) Biomarker Activity (AID 2283019).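 As to outcome: ELISA of cell-surface HLA-DR on HUVEC 24 h after dosing.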 The note with it: primary human endothelial cells (HUVEC); actives raise or lower the signal. In outline: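 Bidirectional fitting against DMSO was applied to the HLA-DR ELISA signal from human umbilical vein endothelial cells, 24 h post-dose. Cytotoxicity came from parallel SRB total-protein staining; 3C proliferation was counted by SRB at 48 h.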

Read-out in test [17]: Monokine induced gamma interferon (MIG), CXCL9 (gene 4283)
The test is described as follows: BSK_3C_MIG: BioMAP Diversity Plus: 3C Assay for Monokine induced gamma interferon (MIG) Biomarker Activity (AID 2283021).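 As to AC50: MIG protein level measured by immunoassay in the treated endothelial cultures.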 Conditions: primary human endothelial cells (HUVEC); actives raise or lower the signal. An outline of the steps: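 Primary human umbilical vein endothelial cells in the 3C system were exposed to chemical for 24 h, after which MIG was quantified by ELISA. Activity was fitted bidirectionally against DMSO as negative control and baseline.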

Read-out in test [18]: Interleukin-8 (IL8), CXCL8 (gene 3576)
The experiment in a line: BSK_3C_IL8: BioMAP Diversity Plus: 3C Assay for Interleukin-8 (IL8) Biomarker Activity (AID 2283020). The note with it: primary human endothelial cells (HUVEC); actives raise or lower the signal. In outline:
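Primary human umbilical vein endothelial cells (3C system) were exposed to test chemical for 24 h, then IL-8 was quantified by ELISA. Responses were fitted bidirectionally against DMSO vehicle as baseline.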

Test [19] addresses human Vitamin D Receptor (VDR), VDR (gene 7421) (UniProt P11473). The experiment in a line: ATG_VDR_TRANS: Attagene TRANS-FACTORIAL HepG2 Assay for human Vitamin D Receptor (VDR) (AID 2283022; active = hit-call score of the fitted dose curve at least 0.9, where 1 is the maximum). In outline: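 Transactivation by an exogenous VDR-Gal4 chimera in transiently transfected HepG2 cells was measured as reporter transcript level 24 hours after chemical treatment. RT-PCR products were analysed by capillary electrophoresis and fitted in the positive direction relative to DMSO.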

Read-out in test [20]: Monocyte Chemoattractant Protein-1 (MCP1), CCL2 (gene 6347)
The test is described as follows: BSK_3C_MCP1: BioMAP Diversity Plus: 3C Assay for Monocyte Chemoattractant Protein-1 (MCP1) Biomarker Activity (AID 2283017). Conditions: primary human endothelial cells (HUVEC); actives raise or lower the signal. An outline of the steps: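 MCP-1 was measured by ELISA 24 h after dosing in primary HUVEC 3C cultures and fitted in both directions relative to DMSO; cytotoxicity was checked by SRB total-protein staining in parallel wells.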

Molecules are shown by their SMILES. Results filed as inconclusive are left out. The source made the active and inactive calls. The calls were made as follows, unless noted: active = hit-call score of the fitted dose curve at least 0.9, where 1 is the maximum; inactive = score below 0.9.

Chain of human Retinoic Acid Receptor gamma (RARg), RARG (gene 5916) (P13631 whole entry, looked up, the tested form may be a part): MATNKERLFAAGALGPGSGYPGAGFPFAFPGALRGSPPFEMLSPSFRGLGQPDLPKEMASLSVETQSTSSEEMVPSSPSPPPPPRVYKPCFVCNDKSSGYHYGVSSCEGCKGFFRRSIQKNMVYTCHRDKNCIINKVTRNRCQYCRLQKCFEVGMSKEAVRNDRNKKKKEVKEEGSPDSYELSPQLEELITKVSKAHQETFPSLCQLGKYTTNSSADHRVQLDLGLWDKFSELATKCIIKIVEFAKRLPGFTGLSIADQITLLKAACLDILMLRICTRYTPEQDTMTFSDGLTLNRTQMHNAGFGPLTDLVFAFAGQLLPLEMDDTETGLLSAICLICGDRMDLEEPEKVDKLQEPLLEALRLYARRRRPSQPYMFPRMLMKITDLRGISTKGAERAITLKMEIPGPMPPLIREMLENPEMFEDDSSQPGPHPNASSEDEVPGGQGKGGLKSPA
Chain of human RAR-related Orphan Receptor beta (RORb), RORB (gene 6096) (Q92753 whole entry, looked up, the tested form may be a part): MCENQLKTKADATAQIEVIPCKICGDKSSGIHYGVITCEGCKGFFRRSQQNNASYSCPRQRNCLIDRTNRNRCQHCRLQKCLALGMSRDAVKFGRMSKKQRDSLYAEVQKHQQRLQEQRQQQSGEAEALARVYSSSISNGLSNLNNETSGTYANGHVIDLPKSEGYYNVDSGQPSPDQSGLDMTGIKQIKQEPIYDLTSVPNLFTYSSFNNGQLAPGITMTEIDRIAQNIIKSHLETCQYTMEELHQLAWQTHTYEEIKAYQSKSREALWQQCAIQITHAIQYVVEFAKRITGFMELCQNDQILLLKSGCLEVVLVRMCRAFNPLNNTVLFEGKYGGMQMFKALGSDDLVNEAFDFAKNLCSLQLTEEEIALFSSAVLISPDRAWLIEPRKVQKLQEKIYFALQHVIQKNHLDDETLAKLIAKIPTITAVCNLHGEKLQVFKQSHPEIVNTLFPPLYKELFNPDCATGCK
Chain of E-selectin (Homo sapiens) (P16581 whole entry, looked up): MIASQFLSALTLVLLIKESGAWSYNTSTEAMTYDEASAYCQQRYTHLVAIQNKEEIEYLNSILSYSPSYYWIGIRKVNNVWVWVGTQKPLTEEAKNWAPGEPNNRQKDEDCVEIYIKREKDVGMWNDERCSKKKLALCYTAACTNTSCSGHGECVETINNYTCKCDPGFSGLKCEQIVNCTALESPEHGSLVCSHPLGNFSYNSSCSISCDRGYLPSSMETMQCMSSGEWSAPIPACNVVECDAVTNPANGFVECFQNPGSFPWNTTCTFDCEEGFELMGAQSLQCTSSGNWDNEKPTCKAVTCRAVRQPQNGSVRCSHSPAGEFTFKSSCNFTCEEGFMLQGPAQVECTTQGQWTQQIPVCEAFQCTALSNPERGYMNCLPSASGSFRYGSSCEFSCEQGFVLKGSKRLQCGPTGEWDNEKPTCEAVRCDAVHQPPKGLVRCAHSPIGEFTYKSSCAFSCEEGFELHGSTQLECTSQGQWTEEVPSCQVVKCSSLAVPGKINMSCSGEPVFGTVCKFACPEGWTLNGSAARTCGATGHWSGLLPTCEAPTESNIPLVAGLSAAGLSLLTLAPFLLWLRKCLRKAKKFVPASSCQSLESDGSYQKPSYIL
Chain of human RAR-related Orphan Receptor gamma (RORg), RORC (gene 6097) (P51449 whole entry, looked up, the tested form may be a part): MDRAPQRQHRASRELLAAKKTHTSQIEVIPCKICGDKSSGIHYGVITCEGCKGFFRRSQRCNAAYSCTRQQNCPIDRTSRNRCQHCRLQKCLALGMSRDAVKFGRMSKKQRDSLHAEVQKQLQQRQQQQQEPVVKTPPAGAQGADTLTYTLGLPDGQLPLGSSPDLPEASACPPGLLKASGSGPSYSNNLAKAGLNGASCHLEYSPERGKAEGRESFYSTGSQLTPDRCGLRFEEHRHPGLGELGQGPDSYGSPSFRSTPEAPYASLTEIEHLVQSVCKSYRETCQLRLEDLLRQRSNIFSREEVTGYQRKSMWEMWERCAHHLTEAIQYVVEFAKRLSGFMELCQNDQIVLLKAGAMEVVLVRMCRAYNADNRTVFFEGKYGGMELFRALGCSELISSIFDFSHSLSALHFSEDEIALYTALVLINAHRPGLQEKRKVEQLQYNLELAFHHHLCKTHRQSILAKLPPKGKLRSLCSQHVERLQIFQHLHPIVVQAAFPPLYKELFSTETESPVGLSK
Chain of Retinoic acid receptor alpha (Homo sapiens) (P10276 whole entry, looked up, the tested form may be a part): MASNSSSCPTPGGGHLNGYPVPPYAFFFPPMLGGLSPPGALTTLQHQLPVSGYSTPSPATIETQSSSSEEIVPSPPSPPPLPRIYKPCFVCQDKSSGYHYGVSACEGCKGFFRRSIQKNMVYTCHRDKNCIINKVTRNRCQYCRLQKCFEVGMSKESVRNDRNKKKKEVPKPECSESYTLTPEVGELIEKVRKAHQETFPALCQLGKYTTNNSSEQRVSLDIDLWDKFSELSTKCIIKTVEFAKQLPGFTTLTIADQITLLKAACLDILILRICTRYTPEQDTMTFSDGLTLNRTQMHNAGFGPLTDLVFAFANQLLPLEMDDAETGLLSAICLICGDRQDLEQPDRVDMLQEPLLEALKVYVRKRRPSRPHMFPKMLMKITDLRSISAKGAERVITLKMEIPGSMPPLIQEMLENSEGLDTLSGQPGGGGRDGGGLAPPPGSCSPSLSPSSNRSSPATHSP
Chain of human Thyroid Receptor alpha (THRa1), THRA (gene 7067) (P10827 whole entry, looked up, the tested form may be a part): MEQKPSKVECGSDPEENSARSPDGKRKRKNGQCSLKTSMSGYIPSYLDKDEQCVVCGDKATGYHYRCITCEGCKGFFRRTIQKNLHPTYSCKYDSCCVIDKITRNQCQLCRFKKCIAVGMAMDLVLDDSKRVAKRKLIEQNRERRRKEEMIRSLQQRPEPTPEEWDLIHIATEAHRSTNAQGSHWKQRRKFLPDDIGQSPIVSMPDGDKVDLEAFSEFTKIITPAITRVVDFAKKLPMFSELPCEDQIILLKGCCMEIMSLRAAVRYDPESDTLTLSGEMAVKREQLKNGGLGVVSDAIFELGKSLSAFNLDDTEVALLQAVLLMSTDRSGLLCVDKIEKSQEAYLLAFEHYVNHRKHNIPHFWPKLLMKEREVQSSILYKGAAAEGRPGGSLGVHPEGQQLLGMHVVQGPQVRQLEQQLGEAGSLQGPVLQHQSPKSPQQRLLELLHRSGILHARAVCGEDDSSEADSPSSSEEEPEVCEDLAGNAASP
Chain of Nuclear receptor subfamily 1 group I member 2 (Homo sapiens) (O75469 whole entry, looked up, the tested form may be a part): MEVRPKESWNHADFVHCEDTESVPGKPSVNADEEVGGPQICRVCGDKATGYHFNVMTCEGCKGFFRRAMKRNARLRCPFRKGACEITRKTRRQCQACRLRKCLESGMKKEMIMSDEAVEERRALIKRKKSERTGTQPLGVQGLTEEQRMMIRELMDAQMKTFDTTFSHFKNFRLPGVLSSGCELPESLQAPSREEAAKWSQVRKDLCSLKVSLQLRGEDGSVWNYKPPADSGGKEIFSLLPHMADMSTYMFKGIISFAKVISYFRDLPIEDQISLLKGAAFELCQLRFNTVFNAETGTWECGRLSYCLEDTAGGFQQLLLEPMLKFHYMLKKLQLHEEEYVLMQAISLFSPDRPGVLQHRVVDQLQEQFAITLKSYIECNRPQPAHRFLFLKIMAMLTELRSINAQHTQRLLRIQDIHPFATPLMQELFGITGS
Chain of human Retinoid X Receptor beta (RXRb), RXRB (gene 6257) (P28702 whole entry, looked up, the tested form may be a part): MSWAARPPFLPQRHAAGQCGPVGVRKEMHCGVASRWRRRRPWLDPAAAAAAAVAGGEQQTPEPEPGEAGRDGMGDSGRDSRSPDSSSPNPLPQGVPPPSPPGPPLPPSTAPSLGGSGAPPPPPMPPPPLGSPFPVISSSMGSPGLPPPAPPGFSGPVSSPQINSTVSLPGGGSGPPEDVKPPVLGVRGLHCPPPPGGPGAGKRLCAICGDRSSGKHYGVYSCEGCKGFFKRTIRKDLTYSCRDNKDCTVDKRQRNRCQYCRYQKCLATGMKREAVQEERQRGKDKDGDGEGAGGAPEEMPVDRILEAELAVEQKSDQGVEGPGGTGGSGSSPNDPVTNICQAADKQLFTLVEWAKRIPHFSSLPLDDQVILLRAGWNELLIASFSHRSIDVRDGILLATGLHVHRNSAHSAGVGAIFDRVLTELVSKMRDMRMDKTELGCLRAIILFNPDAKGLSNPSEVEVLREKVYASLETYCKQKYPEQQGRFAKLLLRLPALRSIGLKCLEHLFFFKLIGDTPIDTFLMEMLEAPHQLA
Chain of Retinoic acid receptor RXR-alpha (Homo sapiens) (P19793 whole entry, looked up, the tested form may be a part): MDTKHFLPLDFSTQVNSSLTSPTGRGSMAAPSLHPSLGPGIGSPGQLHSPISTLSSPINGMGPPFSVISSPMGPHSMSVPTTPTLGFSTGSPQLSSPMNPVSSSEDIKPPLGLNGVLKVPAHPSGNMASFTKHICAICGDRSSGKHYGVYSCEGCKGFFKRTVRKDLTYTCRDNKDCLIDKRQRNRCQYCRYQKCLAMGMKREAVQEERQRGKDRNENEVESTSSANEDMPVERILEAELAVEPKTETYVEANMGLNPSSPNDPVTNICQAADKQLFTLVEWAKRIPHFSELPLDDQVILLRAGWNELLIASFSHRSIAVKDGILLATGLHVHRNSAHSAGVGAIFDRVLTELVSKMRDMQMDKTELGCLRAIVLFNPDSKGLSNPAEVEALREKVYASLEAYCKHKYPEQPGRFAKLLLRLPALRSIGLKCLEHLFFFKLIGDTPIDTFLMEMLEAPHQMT

With `COc1ccccc1N`, the result in [1], in test [2], in test [3], in [4], in test [5] and in [6] was inactive. Also, the outcome in [7], in [8], in test [9], in test [10], in test [11] and in [12] was inactive. Also, the outcome in [13], in test [14], in test [15], in test [16] and in test [17] was inactive.

For the compound `O=C(O)C1(c2ccc3c(c2)OC[C@H](Cc2ccc(-c4ccccc4)cc2)[C@H]3O)CCCC1`, the result in test [1], in [2], in test [3], in test [6], in test [7] and in test [10] was inactive. The outcome in test [11], in [12] and in [19] was inactive. Further, the AC50 is 13.2 µM (active) in [4]; 24.9 µM (active) in test [13]; 15.3 µM (active) in test [14]; 20 µM (active) in test [15]; 20 µM (active) in [16]; 29.9 µM (active) in test [18]. Moreover, the AC50 in test [17] is 35.7 µM (active).

Consider `Cc1cc(C)cc(C)c1`, for which the outcome in [1], in [2], in test [4], in test [7], in test [8] and in test [10] was inactive. Also, the result in [12], in test [13], in test [14], in test [15], in test [16] and in test [18] was inactive. Besides, in [17], the outcome was inactive.

In the case of `CCOP(=S)(OCC)SCS(=O)(=O)C(C)(C)C`, the result in test [1], in test [2], in test [4], in test [5], in [9] and in test [11] was inactive. Also, the outcome in [13], in test [14], in [15], in [16], in test [18] and in test [17] was inactive. Also, the result in [19] was inactive. Further, the AC50 in test [6] is 2.41 µM (active).

Turning to `Oc1cccc(-c2ccccc2)c1`, the outcome in [1], in test [2], in test [9], in test [10], in test [12] and in test [14] was inactive. Moreover, the result in test [17] was inactive. The AC50 was 27.2 µM (active) in [4]; 34.6 µM (active) in test [5]; 26.1 µM (active) in test [6]; 36.6 µM (active) in [11]; 32 µM (active) in [13]; 30.6 µM (active) in test [20]. In addition, the AC50 was 20 µM (active) in test [15] and 32.9 µM (active) in test [16].

For the compound `COCC(=O)N(c1c(C)cccc1C)[C@H](C)C(=O)OC`, the result in [1], in [2], in test [3], in test [4], in test [5] and in test [7] was inactive. The compound was called inactive in test [9], in test [10], in [13], in test [14], in test [15] and in [16]. Moreover, the result in [17] was inactive. In addition, in [6], the AC50 was 20.2 µM (active).

As for `CCOP(=O)(OCC)OC(=CCl)c1ccc(Cl)cc1Cl`, the result in test [1], in test [2], in [14] and in test [17] was inactive. In addition, the AC50 in test [4] was 28.9 µM (active); in [5] it was 27.4 µM (active); in test [6], 0.62 µM (active); in test [13], 29.2 µM (active); in [20], 35.4 µM (active); in test [15], 20 µM (active). Besides, in [16], the AC50 is 32.7 µM (active).

Broadly, the AC50 is the concentration at which the activity in the assay is half-maximal.
